Screening data (PubChem BioAssay)
Tau fibril ThT: tau fibrillization inhibition (ThT binding); P10636; recombinant tau K18 P301L, heparin-induced fibrillization, ThT fluorescence; Potency, µM (doses to about 57.4 µM), for the others: at the highest dose activity, negative = inhibition, hits mostly inhibitors; hit rate 2.1% among 270,000; further: potency means the concentration at half of the fitted maximal effect; nearly all actives have a fitted effect of over 55% in size
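Using a mix of unlabeled (15 uM) and Alexa 594-labeled (0.24 uM) tau K18 P301L, heparin-triggered fibrillization over 6 hr at 37 C was scored by ThT fluorescence.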
Tau fibril FP: blocks human tau fibril formation measured by polarization. Potency, µM (titrated, usually from 57.7 µM), for inactives: top-dose activity, negative = inhibition, usual class: inhibitors. hit rate 0.39% among 280,000. P10636. K18 P301L tau heparin fibrillization, Alexa594 FP, 6 h; further: potency means the concentration at half of the fitted maximal effect; nearly all actives have a fitted effect of over 55% in size
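Steps: dispense K18 P301L tau (15 uM plus 0.24 uM Alexa 594 tracer, final) in pH 7 sodium acetate; add compound; add heparin (20 uM final); incubate 6 hr, 37 C; add ThT (30 uM final); after 1 hr ambient, read FP.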
Tau fluor cs: counter-screen for tau fibril formation inhibitors | tau K18 P301L Alexa594 fluorescence, heparin fibrillization | Potency, µM (titrated, usually from 57.7 µM), for inactives: top-dose activity change, negative = decrease | hit rate 0.93% among 280,000 | AID 1463; further: potency means the concentration at half of the fitted maximal effect; nearly all actives have a fitted effect of over 55% in size
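Human tau K18 P301L (15 uM unlabeled, 0.24 uM Alexa 594-labeled) in 100 mM sodium acetate pH 7 with 20 uM heparin, 6 hr at 37 C. ThT 30 uM added, 1 hr ambient; Alexa 594 FP and total fluorescence read at 555/632 nm.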
USP1-UAF1 inh: USP1/UAF1 (human) deubiquitinase inhibition; O94782; recombinant USP1/UAF1, Ub-Rhodamine cleavage fluorescence; Potency, µM (series often up to 57.1 µM), for inactives: top-dose activity change, negative = inhibition, most hits filed as inhibitors; hit rate 0.23% among 390,000; AID 743255; further: potency means the concentration at half of the fitted maximal effect; nearly all actives have a fitted effect of over 60% in size
Target sequence (O94782 whole entry, looked up): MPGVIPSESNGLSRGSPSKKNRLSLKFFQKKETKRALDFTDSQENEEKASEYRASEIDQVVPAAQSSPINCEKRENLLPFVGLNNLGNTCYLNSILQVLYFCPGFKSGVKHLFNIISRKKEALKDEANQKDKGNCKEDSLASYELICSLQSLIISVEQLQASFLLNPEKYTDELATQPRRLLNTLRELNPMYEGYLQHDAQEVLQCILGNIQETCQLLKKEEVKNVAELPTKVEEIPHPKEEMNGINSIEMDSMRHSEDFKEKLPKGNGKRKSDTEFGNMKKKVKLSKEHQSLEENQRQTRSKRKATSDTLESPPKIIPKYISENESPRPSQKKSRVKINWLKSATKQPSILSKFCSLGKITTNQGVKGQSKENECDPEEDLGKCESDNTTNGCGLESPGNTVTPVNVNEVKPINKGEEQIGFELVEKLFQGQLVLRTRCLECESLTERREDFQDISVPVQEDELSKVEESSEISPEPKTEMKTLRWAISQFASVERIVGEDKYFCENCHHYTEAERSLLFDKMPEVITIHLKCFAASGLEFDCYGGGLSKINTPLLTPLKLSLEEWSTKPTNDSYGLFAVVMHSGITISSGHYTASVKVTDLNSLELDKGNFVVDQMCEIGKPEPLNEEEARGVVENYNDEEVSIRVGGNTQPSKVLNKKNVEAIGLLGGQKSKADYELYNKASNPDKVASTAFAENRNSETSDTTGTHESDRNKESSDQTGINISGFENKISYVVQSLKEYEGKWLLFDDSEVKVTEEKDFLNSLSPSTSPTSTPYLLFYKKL
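1 nM enzyme complex + cpd, 15 min RT; start with Ub-Rho 150nM final; kinetic fluorescence ex 480/em 540, 6 reads q60 s. Buffer 50mM HEPES pH 7.8, 0.5mM EDTA, 0.1 mg/ml BSA, 1mM TCEP, 0.01% Tween-20.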
Coupling enz: inhibits coupling enzyme system, counter-screen for aldolase hits; coupling enzyme system counterscreen, AmpLite Red fluorescence; activity change, negative = inhibition, % at 58.2 µM, hits read low; hit rate 0.67% among 290,000; AID 2472; in the data active means activity change below about -30%
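Counterscreen of the coupled detection system alone, without aldolase: glyceraldehyde-3-phosphate coupling enzymes plus AmpLite Red readout. Compounds at 57.5 uM final, 10 min RT preincubation, 20 min RT reaction, fluorescence 525/598 nm.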
Starred values were filed as active, the others as inactive; ? = inconclusive; nt = no result shown; [ ] = dose if it differs, or a comment. An excerpt weighted towards active compounds, which were near 2.3% of everything screened. Unless noted, the call rests on the fitted dose curve; in most records, active means well fitted curve in the direction sought with a large enough effect; inconclusive means small, poorly fitted or top-dose-only effect, or another doubt; inactive means no such curve, though single readings can be large; an effect the other way counts as inactive or inconclusive. On the % scale 0 is the no-effect control and ±100 the full control effect.

SMILES	Tau fibril ThT	Tau fibril FP	Tau fluor cs	USP1-UAF1 inh	Coupling enz
O=C(/C=C/NNC(=O)c1ccccc1)c1ccc(Br)cc1	25.1µM*	0.5%	?	-9.2%	-1.2
COc1ccc(S(=O)(=O)N2CCOCC2)cc1NC(=O)CN1C(=O)NC2(CCCC2)C1=O	nt	nt	nt	-21.9%	nt
Cc1cc(=O)n(CC(C)O)c(O)c1C#N (configuration not stated)	?	-15.0%	-10.9%	?	-0.9
CCC(CC)NC(=O)C1CCN(c2ccc(S(=O)(=O)N3CCOCC3)cc2[N+](=O)[O-])CC1	nt	nt	nt	-15.9%	nt
Cc1cc2c(cc1C)CSC(c1c(O)ccc3ccccc13)SC2	?	22.4µM*	7.94µM*[quencher]	-20.8%	0.2
COc1ccc(C(=O)C(=NN)c2ccccc2)cc1	nt	nt	nt	-13.4%	nt
COc1cccc(Nc2sc(C(=O)c3ccc(Cl)cc3)c(N)c2C(=O)NCc2ccc(C)cc2)c1	?	7.4%	?	-10.0%	nt
COc1ccc(Nc2cc(C)nc(NCc3ccccc3)n2)cc1	?	3.8%	35.5µM*[quencher]	-20.2%	-1.6
COc1cccc(-c2nc(SCc3cc(=O)c4cc(Cl)ccc4[nH]3)n[nH]2)c1	-5.5%	?	0.2%	-18.7%	nt
COc1cc(NC(=O)C(NS(=O)(=O)c2ccc3c(c2)CCCC(=O)N3)C(C)C)cc(OC)c1 (configuration not stated)	6.0%	5.0%	1.9%	-17.1%	nt
CCC(=O)N1CCc2cc(S(=O)(=O)CCC(=O)N3CCN(c4cccc(C)c4)C(C)C3)ccc21 (configuration not stated)	?	-3.4%	-12.0%	-26.4%	nt
N#CC1=C(N)Oc2n[nH]c(-c3ccccc3)c2C12C(=O)Nc1ccccc12 (configuration not stated)	-8.3%	-0.9%	-2.0%	-7.2%	-4.3
CCN(CC)CCCNc1ccc2ncn3c4ccc(O)cc4c(=O)c1c23	nt	nt	nt	28.2µM*	nt
O=c1cc(-c2ccccc2)oc2cc(O)cc(O)c12	?	?	-14.4%	-10.4%	3.4
Oc1ccccc1Nc1nc(NCc2ccccc2)c2ccccc2n1	-18.8%	8.6%	15.8µM*[quencher]	-15.7%	-3.7
CC(C)C(=O)Nc1ccc(N2CCCC2)cc1	?	2.2%	-29.8%	-8.4%	-32.0*
Oc1ccc(-c2nc3ccccc3s2)c(O)c1	7.4%	-12.8%	?	-23.0%	1.0
CC(=O)c1ccc(NC(=O)CSc2nccn2Cc2ccc3c(c2)OCO3)cc1	5.8%	-10.9%	-3.3%	-14.3%	nt
CC(C)c1ccc2c(c1)C1(NN=C(c3ccccc3)S1)C(=O)N2 (configuration not stated)	25.1µM*	13.7%	?	-14.4%	-4.6
CC(C)(C)c1ccc(C(=O)NCC(=O)N2CCC3(CC2)NCCc2[nH]cnc23)cc1	nt	nt	nt	-11.2%	2.6
CCOc1ccc(OCC)c(NC(=O)Nc2ccc3c(c2)N(C)C(=O)CS3)c1	-17.9%	4.9%	8.91µM*[quencher]	-24.6%	-4.7
O=C(NCc1ccco1)c1cccc2c1C(=O)c1ccc(N3CCC(Cc4ccccc4)CC3)cc1S2(=O)=O	nt	nt	nt	28.2µM*	nt
CC(C)OCCCn1c(=O)c2ccccc2n2c(-c3ccccc3)nnc12	-7.3%	10.4%	-21.7%	-13.9%	nt
COc1ccc(-c2csc(Nc3ccc(S(=O)(=O)Nc4cc(OC)nc(OC)n4)cc3)n2)cc1	15.8µM*	2.7%	11.2µM*[quencher]	-15.5%	-4.4
Cc1c(NC(=O)Nc2ccc(Cl)c(Cl)c2)sc2nc3n(c(=O)c12)CCC(C)CC3 (configuration not stated)	-0.6%	?	?	-13.2%	nt
CCN(CC)c1ccc(C(=O)Nc2ccccc2)cc1[N+](=O)[O-]	15.8µM*	6.9%	?	-14.5%	-11.8
O=C(CSc1nnc(-c2cccnc2)o1)c1cc2ccccc2oc1=O	?	2.0%	-21.5%	-11.7%	1.8
O=C1/C(=C\c2ccco2)CCC/C1=C\c1ccco1	17.8µM*	?	-25.6%	-12.8%	-12.2
NS(=O)(=O)c1ccc(N/N=C/c2ccc(O)cc2O)c([N+](=O)[O-])c1	2.24µM*	-2.4%	?	-12.4%	0.8
